A selection: hits, their analogues and other compounds. The true share with any hit is near 4.2%.
Wnt bcat act – Wnt/beta-catenin pathway activators, primary screen, cell-based, plate reader, single point | Wnt/beta-catenin reporter cell assay, activator | activation, % at 9.35 µM | 300,000 tested, 1.2% active; in the data active means activation above about 30%, passing the limit was not always enough; inconclusive means no clear call, values can overlap the other calls;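 further: 0% = neutral control wells and 100% = positive control wells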
esBAF inh – Bmi1 luciferase reporter increase in mESCs, primary screen, esBAF inhibitor project, mouse ES cells, Bmi1 luciferase knock-in, single point. reporter increase, % at 12.5 µM. 350,000 tested, 2% active. 24 h; 100% = twice the neutral-well signal; in the data active means activation above about 40%; inconclusive means no clear call, values can overlap the other calls;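 further: 0% = median of the plate's neutral control wells and 100% = double that signal; a rise in the Bmi1 reporter signal indicates esBAF inhibition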
DAX1 StAR inh – DAX1 (NR0B1) inhibitors on StAR promoter, primary screen, cell-based, luminescence, SF-1 (NR5A1), full-length DAX-1 | HEK293T StAR-luciferase reporter, SF-1/DAX-1 repression relief | inhibition, % at 6.8 µM | 370,000 tested, 1.1% active;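 active means inhibition above the mean over all tested compounds plus 3 SD, cut at about 3.6% in these data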;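 further: 0% = DAX-1 cells with DMSO and 100% = cells lacking DAX-1 with DMSO; higher inhibition means more luminescence from relief of DAX-1 repression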
hcDAF12 agonist – H. contortus DAF-12 nuclear receptor activators, primary screen, cell-based, luminescence, HEK293, lit1-tk-luc reporter. HEK293 hcDAF-12 lit1-tk-luc reporter; 0% DMSO, 100% Δ7-dafachronic acid. activation, % at 6.8 µM. 370,000 tested, 1.4% active. AID 652067, 2013;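 active means activation above the mean of all tested compounds plus 3 SD, cut at about 5.5% in these data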;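 further: 100% = response to 3 µM Δ7-dafachronic acid high control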
hgDAF-12 ag – H. glycines DAF-12 receptor agonists, primary screen, cell-based, luminescence, HEK293, GAL4 fusion, UAS-luciferase; HEK293 GAL4-hgDAF12 UAS-luciferase reporter, agonist luminescence; normalized to butyrate control; activation, % at 6.8 µM; 370,000 tested, 1.8% active; AID 687014, 2013; Nuclear hormone receptor DAF-12 (Heterodera glycines), GAL4 fusion;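 active means activation above a cutoff set at the mean of all screened compounds plus 3 SD, cut at about 10% in these data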;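 further: 0% = DMSO wells and 100% = sodium butyrate wells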
ssDAF-12 act – S. stercoralis DAF-12 nuclear receptor activators, primary screen, cell-based, luminescence, HEK293, GRIP1 co-expression, lit1-tk-luc; Nuclear hormone receptor DAF-12 (Strongyloides stercoralis); HEK293 ssDAF-12/GRIP1 lit1-tk-luc reporter; % of 3 µM dafachronic acid response; activation, % at 6.8 µM; 370,000 tested, 1% active;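 active means activation above the mean over all tested compounds plus 3 SD, cut at about 0.9% in these data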;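 further: 0% = DMSO-only wells and 100% = 3 µM delta7-dafachronic acid wells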
Ring1 derepress – Ring1 mRNA increase in mouse ESCs, confirmation, esBAF inhibitor project, cell-based, mouse ESC, RT-qPCR, cherry-pick. shares compounds with esBAF inh. mouse ESC E14, Ring1 mRNA RT-qPCR fold change. fold change at 33 µM. 550 tested, under 10 active. AID 743176, 2013;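 active means Ring1 gene expression raised more than 2-fold over untreated cells in both replicates at either tested dose; inconclusive means only one replicate above 2-fold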;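 further: Ring1 transcript normalised to actin housekeeping signal by TaqMan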
esBAF Fgf4 qPCR – Fgf4 mRNA decrease in mouse ESCs, confirmation, esBAF inhibitor project, cell-based, mouse ESC, RT-qPCR, cherry-pick | shares compounds with esBAF inh | mouse ESC E14, Fgf4 mRNA qPCR fold change; stronger effect = lower value | Fgf4 expression fold change at 33 µM | 550 tested, 4% active | AID 743177, 2013;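 active means Fgf4 expression under 0.8 fold of control in both repeat measurements at one or both tested doses; inconclusive means under 0.8 fold in just a single repeat measurement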;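 further: Fgf4 transcript normalised to actin in duplex TaqMan qPCR; cells exposed to compound for 24 h before lysis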
esBAF Bmi1 qPCR – esBAF inhibition via Bmi1 de-repression, confirmation, cell-based, RT-qPCR, mouse ESC, single point, cherry-pick; mouse ESE14 ES cells, Bmi1 mRNA qPCR fold; stronger effect = higher value; fold change at 33 µM; shares compounds with esBAF inh; 550 tested, under 10 active; AID 743180, 2013;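 active means Bmi1 expression fold change above 6 at either tested concentration, seen in replicate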
A549 tox SP – A549 cell cytotoxicity, cytotoxicity control, plate reader, single point, cherry-pick. shares compounds with esBAF inh. cell viability change % (negative = cytotoxic), % at 25 µM, hits read low. 550 tested, under 10 active; call rule not given here
HepG2 cytotox SP – HepG2 cell cytotoxicity, cytotoxicity control, plate reader, single point, cherry-pick; activity change, negative = inhibition, % at 25 µM; stronger effect = lower value; 550 tested, 4% active; AID 743189, 2013; shares compounds with esBAF inh; in the data active means activity change below about -50%
HEK293 tox SP – HEK293 cell cytotoxicity, cytotoxicity control, plate reader, single point, cherry-pick | shares compounds with esBAF inh | activity change, negative = inhibition, % at 25 µM, hits read low | 550 tested, 3% active | AID 743190, 2013; in the data active means activity change below about -38%, passing the limit was not always enough
* marks the source's active call; other numbers are inactive results.

Screening c1ccc(Nc2cccc(Nc3ccccc3)n2)cc1 returned esBAF inh 59*, DAX1 StAR inh 0, hcDAF12 agonist 0, hgDAF-12 ag 6, ssDAF-12 act 0, Ring1 derepress 0.97, esBAF Fgf4 qPCR inconclusive, esBAF Bmi1 qPCR 1.7, A549 tox SP -5, HepG2 cytotox SP -27 and HEK293 tox SP -9.
`CCCNC(=O)C[C@H]1CC[C@@H]2[C@H](COc3ccc(NC(=O)c4cccs4)cc3C(=O)N2C)O1` gave esBAF inh 1.
Screening C[C@@H]1CCCCO[C@H](CN(C)C(=O)c2ccccc2)[C@@H](C)CN([C@@H](C)CO)C(=O)c2cc(NC(=O)Nc3ccc(F)cc3)ccc2O1 returned esBAF inh -2.
`O=C(/C=N/NC(=O)c1ccc(Cl)cc1Cl)c1ccccc1` gave Wnt bcat act 49*, esBAF inh 59*, DAX1 StAR inh 1, hcDAF12 agonist 1, hgDAF-12 ag 3, ssDAF-12 act -1, Ring1 derepress 1.4, esBAF Fgf4 qPCR 1.1, esBAF Bmi1 qPCR 1.5, A549 tox SP -3, HepG2 cytotox SP -28 and HEK293 tox SP -6.
CO[C@H]1CN(C)C(=O)c2ccc(NC(=O)NC(C)C)cc2OC[C@@H](C)N(Cc2cncnc2)C[C@H]1C was read as esBAF inh -1.
Screening O=C(Nc1ccc2c(c1)OCO2)N[C@@H]1CC[C@@H](CCNC(=O)C2CCCC2)O[C@H]1CO returned esBAF inh -12.
`O=C(C[C@H]1CC[C@H]2[C@@H](COC[C@H](O)CN2Cc2cccc(C(F)(F)F)c2)O1)NCCc1ccccc1` gave esBAF inh 0.
O=[N+]([O-])c1ccccc1/C=C/C=N/n1c(-c2ccccc2)n[nH]c1=S was read as Wnt bcat act 3, DAX1 StAR inh 0, hcDAF12 agonist 4, hgDAF-12 ag -2 and ssDAF-12 act 0.
For CCCCOC(=O)c1ccc(Nc2ccc([N+](=O)[O-])cn2)cc1 the results were Wnt bcat act -1, DAX1 StAR inh 0, hcDAF12 agonist 2, hgDAF-12 ag 4 and ssDAF-12 act 0.
`CCN1C(=O)C(=CC=CN(C)c2ccccc2)SC1=S` gave Wnt bcat act 7, esBAF inh 84*, DAX1 StAR inh 2, hcDAF12 agonist 0, hgDAF-12 ag 7, ssDAF-12 act 0, Ring1 derepress 1.1, esBAF Fgf4 qPCR 0.93, esBAF Bmi1 qPCR 1.5, A549 tox SP -19, HepG2 cytotox SP -8 and HEK293 tox SP -10.
For COc1cccc(NC(=O)N2CCN(c3cccc(C)c3C)CC2)c1 the results were Wnt bcat act 0, esBAF inh 72*, DAX1 StAR inh 0, hcDAF12 agonist -2, hgDAF-12 ag 3, ssDAF-12 act -1, Ring1 derepress 1.1, esBAF Fgf4 qPCR 1, esBAF Bmi1 qPCR 1.2, A549 tox SP -3, HepG2 cytotox SP 13 and HEK293 tox SP -5.
`Cc1cc(-c2nnc(-c3cccc(C(F)(F)F)c3)o2)no1` gave Wnt bcat act 19, esBAF inh 59*, DAX1 StAR inh 1, hcDAF12 agonist 1, hgDAF-12 ag 5, ssDAF-12 act -1, Ring1 derepress 1.2, esBAF Fgf4 qPCR 0.85, esBAF Bmi1 qPCR 1.6, A549 tox SP 3, HepG2 cytotox SP -46 and HEK293 tox SP -9.
O=C(C[C@H]1CC[C@H]2[C@@H](COC[C@@H](O)CN2Cc2nccs2)O1)NCc1ccccc1F was read as esBAF inh 3.
Cc1ccc(C(=O)N2CCc3ccccc32)cc1C was read as Wnt bcat act 22, esBAF inh 52*, DAX1 StAR inh 0, hcDAF12 agonist 3, hgDAF-12 ag 6, ssDAF-12 act 1, Ring1 derepress 1.3, esBAF Fgf4 qPCR 1, esBAF Bmi1 qPCR 1.5, A549 tox SP 9, HepG2 cytotox SP 19 and HEK293 tox SP -6.
Screening COCC#Cc1cnc2c(c1)C(=O)N([C@@H](C)CO)C[C@H](C)[C@@H](CN(C)C(=O)c1cccnc1)O2 returned esBAF inh 5.
Screening O=C(O)c1ccc2noc(-c3ccccc3)c2c1 returned esBAF inh 82*, DAX1 StAR inh 2, hcDAF12 agonist 1, hgDAF-12 ag 6, ssDAF-12 act 0, Ring1 derepress 1.1, esBAF Fgf4 qPCR inconclusive, esBAF Bmi1 qPCR 1.5, A549 tox SP 3, HepG2 cytotox SP 9 and HEK293 tox SP 2.
For O=C/C(=C\Nc1ccc(Br)cc1)c1nc2ccccc2o1 the results were Wnt bcat act -2, DAX1 StAR inh 0, hcDAF12 agonist 4, hgDAF-12 ag -2 and ssDAF-12 act -1.

Compound activity as filed in PubChem BioAssay.
